# Experimental data reported in PubChem BioAssay (NCATS).
# “And” between values parts separate entries of the source, which are not always exact repeats. Equal entries are not always repeated. Records with an inconclusive call do not appear. Entries that show only a call come without a potency. The source made the active and inactive calls. Unless noted, calls come from the whole dose curve; as a rule, active = well fitted curve in the direction sought with a large enough effect; inconclusive = small, poorly fitted or top-dose-only effect, or another doubt; inactive = no such curve, though single readings can be large; an effect the other way counts as inactive or inconclusive.
# How the values were obtained:
# [1] = system: Zika virus NS2B-NS3 protease (linked construct); assay: Confirmatory screen NINDS AMC qHTS for Zika virus inhibitors (AID 1347152); note: nearly all actives have a fitted effect of over 70% in size; note: potency is the fitted concentration of half-maximal effect
# Procedure, shortened: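 IC50s from 4-parameter Hill fits of percent inhibition, based on AMC fluorescence gain (340/450 nm) over 15 min with 10 microM Bz-Nle-KRR-AMC. Enzyme: 1 nM linked NS2B-NS3 in Tris-HCl pH 8.0; 15-min compound preincubation.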
# [2] = system: Zika virus NS2B-NS3 protease (linked construct); assay: 384 well plate NINDS Rhodamine confirmatory qHTS for Zika virus inhibitors (AID 1347164);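 note: fluorescence from protease cleavage of Ac-LKRR-rhodamine 110 substrate; nearly all actives have a fitted effect of over 65% in size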; note: potency is the fitted concentration of half-maximal effect
# Procedure, shortened: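 Fluorescence at 485/538 nm was measured 25 minutes after adding 10 microM Ac-LKRR-Rd substrate, in the dark at room temperature. The protease (5, 30 or 60 nM final) had been preincubated ~15 minutes with compound; aprotinin as control.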
# [3] = Confirmation and Secondary Assay for Modulators of Hemoglobin Beta Chain Splicing at IVS2 705 locus (AID 930);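 note: HeLa cells stably expressing the EGFP-705 splicing reporter; series mostly up to about 46 µM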
# Procedure, shortened: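 HeLa cells stably carrying EGFP interrupted by mutant beta-globin IVS2-705 intron (CMV-driven) were seeded at 500 cells/well, treated next day with compound for 2 days at 37C; corrected splicing restores EGFP, read as total peak GFP intensity per well.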
# [4] = system: Zika virus NS2B-NS3 protease (linked); assay: 384 well plate NINDS AMC confirmatory qHTS for Zika virus inhibitors (AID 1347163); details: Recombinant NS2B-NS3 protease, Ac-VKTGKR-AMC fluorescence; note: potency is the fitted concentration of half-maximal effect; nearly all actives have a fitted effect of over 50% in size
# Procedure, shortened: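 Fluorescence at 355/460 nm was read after 25 minutes of cleavage of 30 microM Ac-VKTGKR-AMC at room temperature, in the dark. Before substrate addition, compounds (up to 1 mM final) sat ~15 minutes with 5, 30 or 60 nM linked protease. Signals were normalized to no-enzyme and no-inhibitor wells.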
# [5] = biological target: Cytochrome P450 2C9 (Homo sapiens) (UniProt P11712); assay: qHTS Assay for Inhibitors and Substrates of Cytochrome P450 2C9 (AID 883); note: nearly all actives have a fitted effect of over 60% in size; note: potency is the fitted concentration of half-maximal effect
# Procedure, shortened: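 Human CYP2C9 (10nM) hydroxylated Luciferin-H (100uM, at its KM) to luciferin in 25mM KPO4. Compound was preincubated 10 min at 37C, then NADPH regeneration started a 60 min reaction at 37C. Luminescence was read after detection reagent, normalized to 57uM sulphaphenazole.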
# [6] = qHTS Assay for Identification of Small Molecule Antagonists for NFkB Signaling Pathway (AID 895; active = well fitted inhibition curve with a large enough effect in the signal ratio, with a control signal flat, not every such curve was filed as active; the % refers to the signal ratio)
# Procedure, shortened: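 NFkB-bla ME-180 cervical carcinoma cells with beta-lactamase reporter under NFkB response element; compounds added, then TNF alpha at 10 pM final (EC50), 5 h at 37 C. LiveBLAzer substrate 2 h, room temperature; emission 460/530 nm at 405 nm excitation.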
# [7] = biological target: Cytochrome P450 2C19 (Homo sapiens) (UniProt P33261); assay: qHTS Assay for Inhibitors and Substrates of Cytochrome P450 2C19 (AID 899); note: nearly all actives have a fitted effect of over 60% in size; note: potency is the fitted concentration of half-maximal effect
# Procedure, shortened: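 Human CYP2C19 (5nM) with Luciferin-H EGE at 10uM (its KM) in 50mM KPO4 was preincubated with compound for 10 min at 37C. NADPH regeneration started a 60 min 37C reaction. Luciferin was read by luminescence, normalized to 57uM ketoconazole.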
# [8] = qHTS Assay for Identification of Small Molecule Agonists for Thrombopoietin (TPO) Signaling Pathway (AID 917)
# Procedure, shortened: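 Luciferase reporter (Glycoprotein IIb promoter) in IL-3-deprived Ba/F3 cells carrying human TPO receptor; compounds co-added with 26 pM TPO, incubated 24 h, 37 C. Steadylite luminescence measured after 10 min.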
# [9] = biological target: RecQ-like DNA helicase BLM (Homo sapiens) (UniProt P54132); assay: qHTS Validation Assay for Inhibitors of Bloom's syndrome helicase (BLM) (AID 2364)
# Procedure, shortened: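 BLM 50 nM in 25 mM Tris-HCl pH 8.0, 5 mM NaCl, 2 mM MgCl2, 1 mM DTT, 0.01% Tween-20, 2.5 ug/ml poly(dI-dC); 15 min cpd preinc, RT. Start: 200 nM forked DNA + 2 mM ATP (final). TAMRA read, 2 reads 2 h apart.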
# [10] = biological target: Luciferin 4-monooxygenase (Photinus pyralis) (UniProt P08659); assay: Biochemical firefly luciferase enzyme assay for NPC (AID 624030);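 note: purified P. pyralis luciferase at 10 nM with luciferin and ATP substrate; series mostly up to about 59 µM; nearly all actives have a fitted effect of over 70% in size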
# Procedure, shortened: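 Counter-screen for direct inhibition of the luciferase enzyme by approved-drug library compounds, run at 10 nM enzyme in 50 mM Tris acetate (final). Luminescence was read within 5 min of enzyme-buffer addition and normalized to PTC124 versus DMSO (0%).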
# [11] = biological target: Alpha-galactosidase (Coffea arabica) (UniProt Q42656); assay: Counterscreen for Glucocerebrosidase Inhibitors: qHTS Assay for Coffee Bean alpha-Galactosidase at pH 4.5 (AID 957); note: series mostly up to about 77 µM
# Procedure, shortened: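 Enzyme is added first (2 nM final), then compounds titrated from 0.7 nM to 77 uM, then 80 uM 4-methylumbelliferyl alpha-D-galactopyranoside; after 20 min at room temperature a pH 10 NaOH/glycine stop precedes fluorescence reading at 365/440 nm.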
# [12] = biological target: Cytochrome P450 2D6 (Homo sapiens) (UniProt P10635); assay: qHTS Assay for Inhibitors and Substrates of Cytochrome P450 2D6 (AID 891); note: nearly all actives have a fitted effect of over 60% in size; note: potency is the fitted concentration of half-maximal effect
# Procedure, shortened: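 Luminescent read-out of luciferin formed by 5 nM human CYP2D6 demethylating 30 uM Luciferin-ME EGE (Km level) over 60 min at room temperature after NADPH regeneration addition. Data normalized to full inhibition by 1.43 uM quinidine.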
# [13] = system: Zika virus NS2B-NS3 protease (linked construct); assay: Primary screen NINDS Rhodamine qHTS for Zika virus inhibitors (AID 1347160); note: nearly all actives have a fitted effect of over 55% in size
# Procedure, shortened: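 Single-chain NS2B-NS3 protease, 25 nM, pH 8.0; compounds preincubated 15 min. Activity: Rhodamine110 release from 1.5 microM substrate over 15 min, room temperature, data fitted to 4-parameter Hill.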
# [14] = UWB1.289-WTBRCA1 Cancer Cell Toxicity qHTS against the NCATS CANVASS Library (AID 1347354); note: potency is the fitted concentration of half-maximal effect
# Procedure, shortened: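 First, 1000 cells go into each well and rest for 4 hours. Next, an 11-point dilution range is pinned in. Plates then incubate 72 hours before CellTiter-Glo addition and luminescence reading.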
# [15] = HPAF-II 24hr Apoptosis Induction qHTS against the NCATS CANVASS Library (AID 1347356)
# Procedure, shortened: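 Cells seeded at 500 per well, then compounds pin-transferred in an 11-point concentration series. After 24 hours at 37 degrees C, Caspase-Glo 3/7 was added and luminescence measured following 15 min at room temperature.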
# [16] = HPAF-II 12hr Apoptosis Induction qHTS against the NCATS CANVASS Library (AID 1347358)
# Procedure, shortened: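 Cells plated at 500 per well are dosed with compound and incubated 12 hours at 37 degrees C. Caspase-Glo 3/7 reagent is added and, after 15 min at room temperature, luminescence proportional to caspase activity is measured.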
# [17] = HEK293 24hr Apoptosis Induction qHTS against the NCATS CANVASS Library (AID 1347359)
# Procedure, shortened: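 HEK293 cells (500/well, DMEM + 10% FBS) were exposed to compounds in an 11-point series for 24 hours at 37 degrees C, then caspase-3/7 activity was read by Caspase-Glo DEVD luciferase luminescence after 15 min.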
# [18] = HPAF-II 18hr Apoptosis Induction qHTS against the NCATS CANVASS Library (AID 1347360)
# Procedure, shortened: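 Caspase-3/7 activation was measured with luminescent Caspase-Glo 3/7 reagent (15 min, RT) in HPAF-II cancer cells (500 cells/well). Before detection, cells had been treated for 18 h at 37 C with compounds (11 points).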
# [19] = HEK293 12hr Apoptosis Induction qHTS against the NCATS CANVASS Library (AID 1347361)
# Procedure, shortened: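 HEK293 cells (500/well, DMEM + 10% FBS) were exposed to natural products across an 11-point series for 12 hours at 37 degrees C. Caspase-3/7 activity was then measured with DEVD luciferase luminescence after 15 min at room temperature.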
# [20] = biological target: Luciferin 4-monooxygenase (Photinus pyralis) (UniProt P08659); assay: Firefly luciferase counterscreen qHTS: Assay Interference Panel against the NCATS CANVASS Library (AID 1347363); note: series mostly up to about 57 µM
# Procedure, shortened: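 Purified P. pyralis luciferase was added to compounds (11-point series) preincubated 15 min at room temperature with substrate containing 0.013 mM D-luciferin and 0.013 mM ATP; luminescence was read after 5 min.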
# Chain of Cytochrome P450 2C19 (Homo sapiens) (P33261 whole entry, looked up): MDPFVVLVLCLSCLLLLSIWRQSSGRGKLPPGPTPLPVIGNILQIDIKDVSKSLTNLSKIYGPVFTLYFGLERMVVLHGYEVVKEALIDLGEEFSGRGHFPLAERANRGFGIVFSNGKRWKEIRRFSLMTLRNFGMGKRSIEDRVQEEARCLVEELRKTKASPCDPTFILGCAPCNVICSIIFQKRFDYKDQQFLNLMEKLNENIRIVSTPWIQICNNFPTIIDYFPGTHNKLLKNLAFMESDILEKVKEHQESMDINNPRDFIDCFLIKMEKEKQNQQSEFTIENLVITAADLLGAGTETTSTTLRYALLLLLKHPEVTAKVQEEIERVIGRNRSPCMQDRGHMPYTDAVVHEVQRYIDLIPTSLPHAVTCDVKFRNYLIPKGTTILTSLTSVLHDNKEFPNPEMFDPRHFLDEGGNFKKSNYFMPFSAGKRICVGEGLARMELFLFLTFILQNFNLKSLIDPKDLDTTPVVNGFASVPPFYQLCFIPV
# Chain of Cytochrome P450 2C9 (Homo sapiens) (P11712 whole entry, looked up): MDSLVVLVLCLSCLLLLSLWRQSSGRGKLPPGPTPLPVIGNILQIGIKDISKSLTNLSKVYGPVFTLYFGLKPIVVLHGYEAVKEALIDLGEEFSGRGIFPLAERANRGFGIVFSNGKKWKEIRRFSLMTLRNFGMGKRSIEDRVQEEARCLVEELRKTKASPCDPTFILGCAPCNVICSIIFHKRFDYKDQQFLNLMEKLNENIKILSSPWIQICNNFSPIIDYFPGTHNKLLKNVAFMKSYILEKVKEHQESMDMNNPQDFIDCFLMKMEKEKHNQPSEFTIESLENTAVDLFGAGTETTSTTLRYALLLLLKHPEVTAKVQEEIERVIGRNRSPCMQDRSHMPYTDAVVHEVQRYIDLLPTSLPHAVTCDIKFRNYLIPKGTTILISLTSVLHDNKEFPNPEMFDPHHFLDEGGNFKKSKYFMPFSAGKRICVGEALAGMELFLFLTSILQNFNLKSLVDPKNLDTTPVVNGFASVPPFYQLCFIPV
# Chain of RecQ-like DNA helicase BLM (Homo sapiens) (P54132 whole entry, looked up): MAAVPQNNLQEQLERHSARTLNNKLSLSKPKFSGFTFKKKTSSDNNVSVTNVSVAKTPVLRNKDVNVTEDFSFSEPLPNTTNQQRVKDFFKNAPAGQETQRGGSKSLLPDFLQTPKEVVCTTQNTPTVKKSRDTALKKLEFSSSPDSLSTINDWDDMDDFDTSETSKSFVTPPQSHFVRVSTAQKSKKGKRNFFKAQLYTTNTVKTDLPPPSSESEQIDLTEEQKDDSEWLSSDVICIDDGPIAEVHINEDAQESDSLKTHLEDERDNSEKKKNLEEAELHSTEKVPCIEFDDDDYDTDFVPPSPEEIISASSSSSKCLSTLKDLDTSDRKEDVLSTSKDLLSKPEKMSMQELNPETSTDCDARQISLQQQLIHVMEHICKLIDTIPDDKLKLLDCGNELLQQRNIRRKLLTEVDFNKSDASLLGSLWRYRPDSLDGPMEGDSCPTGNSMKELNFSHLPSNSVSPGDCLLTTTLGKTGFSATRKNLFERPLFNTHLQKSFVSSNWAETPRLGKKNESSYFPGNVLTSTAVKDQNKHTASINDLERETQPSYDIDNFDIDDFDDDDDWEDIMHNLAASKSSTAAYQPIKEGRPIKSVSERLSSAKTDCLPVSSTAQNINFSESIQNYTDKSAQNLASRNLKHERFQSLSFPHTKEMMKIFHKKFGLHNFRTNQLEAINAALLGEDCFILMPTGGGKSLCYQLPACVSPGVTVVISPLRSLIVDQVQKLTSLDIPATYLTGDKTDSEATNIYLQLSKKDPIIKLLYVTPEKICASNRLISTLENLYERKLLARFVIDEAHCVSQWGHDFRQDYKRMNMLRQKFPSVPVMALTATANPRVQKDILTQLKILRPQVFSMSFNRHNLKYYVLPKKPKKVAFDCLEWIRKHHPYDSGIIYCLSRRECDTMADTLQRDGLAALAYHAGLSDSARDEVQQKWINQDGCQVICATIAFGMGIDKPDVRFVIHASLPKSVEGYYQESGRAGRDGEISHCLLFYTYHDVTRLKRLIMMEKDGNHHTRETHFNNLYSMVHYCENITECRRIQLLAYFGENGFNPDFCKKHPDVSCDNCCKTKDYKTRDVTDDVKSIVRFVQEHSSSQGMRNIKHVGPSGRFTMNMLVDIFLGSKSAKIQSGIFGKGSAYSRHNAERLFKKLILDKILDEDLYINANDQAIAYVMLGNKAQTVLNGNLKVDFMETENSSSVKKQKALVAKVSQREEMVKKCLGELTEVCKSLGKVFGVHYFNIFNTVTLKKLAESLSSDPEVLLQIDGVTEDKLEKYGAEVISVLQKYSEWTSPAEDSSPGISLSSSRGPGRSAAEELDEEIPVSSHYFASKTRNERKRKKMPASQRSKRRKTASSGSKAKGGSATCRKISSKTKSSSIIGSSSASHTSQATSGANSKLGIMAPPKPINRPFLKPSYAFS
# Chain of Alpha-galactosidase (Coffea arabica) (Q42656 whole entry, looked up): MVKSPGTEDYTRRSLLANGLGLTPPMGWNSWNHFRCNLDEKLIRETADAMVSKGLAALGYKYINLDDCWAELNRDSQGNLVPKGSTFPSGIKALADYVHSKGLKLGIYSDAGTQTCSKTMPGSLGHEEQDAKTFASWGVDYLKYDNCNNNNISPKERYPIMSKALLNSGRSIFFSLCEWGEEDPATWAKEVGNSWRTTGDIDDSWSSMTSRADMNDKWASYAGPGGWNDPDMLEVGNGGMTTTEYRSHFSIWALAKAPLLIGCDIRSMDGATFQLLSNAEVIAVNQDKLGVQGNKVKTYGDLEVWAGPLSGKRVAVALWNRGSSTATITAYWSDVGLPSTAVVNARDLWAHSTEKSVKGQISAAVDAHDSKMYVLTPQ
# Chain of Cytochrome P450 2D6 (Homo sapiens) (P10635 whole entry, looked up): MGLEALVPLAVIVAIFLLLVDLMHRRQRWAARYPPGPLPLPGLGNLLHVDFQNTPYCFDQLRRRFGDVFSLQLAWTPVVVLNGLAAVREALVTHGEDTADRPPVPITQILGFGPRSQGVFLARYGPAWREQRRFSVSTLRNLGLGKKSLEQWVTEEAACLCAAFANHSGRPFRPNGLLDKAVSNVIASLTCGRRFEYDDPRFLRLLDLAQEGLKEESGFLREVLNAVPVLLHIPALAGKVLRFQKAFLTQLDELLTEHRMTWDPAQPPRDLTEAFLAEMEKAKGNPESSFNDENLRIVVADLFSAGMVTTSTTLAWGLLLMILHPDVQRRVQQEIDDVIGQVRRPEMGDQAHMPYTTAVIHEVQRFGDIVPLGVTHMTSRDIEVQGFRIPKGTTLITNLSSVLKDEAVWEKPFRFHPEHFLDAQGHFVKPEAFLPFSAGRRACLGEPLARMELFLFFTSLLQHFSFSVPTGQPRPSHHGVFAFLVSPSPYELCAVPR
# Chain of Luciferin 4-monooxygenase (Photinus pyralis) (P08659 whole entry, looked up): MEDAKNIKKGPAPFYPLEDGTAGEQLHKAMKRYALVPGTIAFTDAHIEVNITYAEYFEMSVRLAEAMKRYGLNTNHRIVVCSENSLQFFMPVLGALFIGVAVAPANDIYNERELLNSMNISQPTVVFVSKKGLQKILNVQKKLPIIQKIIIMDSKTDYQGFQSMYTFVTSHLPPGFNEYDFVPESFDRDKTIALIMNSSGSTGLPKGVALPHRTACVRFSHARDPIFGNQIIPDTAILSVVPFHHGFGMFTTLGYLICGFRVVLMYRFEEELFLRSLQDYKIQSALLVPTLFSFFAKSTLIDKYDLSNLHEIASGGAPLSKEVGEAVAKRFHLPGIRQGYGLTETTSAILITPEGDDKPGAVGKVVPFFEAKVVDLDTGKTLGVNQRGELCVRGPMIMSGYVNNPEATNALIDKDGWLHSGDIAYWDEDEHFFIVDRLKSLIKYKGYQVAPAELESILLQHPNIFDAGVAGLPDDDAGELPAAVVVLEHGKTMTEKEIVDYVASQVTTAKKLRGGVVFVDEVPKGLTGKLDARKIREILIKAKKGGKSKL
structure (smiles),measurement,setting,value
CN(C(=O)Cc1ccc(Cl)c(Cl)c1)[C@@H](CN1CCCC1)c1cccc(OCC(=O)O)c1,Potency,[1],inactive
CNc1ccc2oc(C[C@@H]3OC4(CC[C@@H]3C)O[C@H]([C@@H](C)C(=O)c3ccc[nH]3)[C@H](C)C[C@H]4C)nc2c1C(=O)O (stereo partly specified),Potency,[1],19.2 µM (active)
same,Potency,[2],44.7 µM (active)
COc1cc2c(cc1OCC1CCCC1)N([S+](=O)([O-])c1ccc(Oc3ccccc3)cc1)CC21CCN(CC(=O)O)CC1,Potency,[1],inactive
Oc1c(Cl)c(Cl)c(Cl)c(Cl)c1Cl,outcome,[3],inactive
same,Potency,[4],355 µM (active)
same,Potency,[2],70.8 µM (active)
O=c1c(O)c(-c2ccc(O)c(O)c2)oc2c(O)c(O)cc(O)c12,outcome,[3],inactive
same,Potency,[4],158 µM (active)
same,Potency,[2],100 µM (active)
Clc1cncc(N2CCNCC2)n1,Potency,[5],2 µM (active)
same,Potency,[1],24.1 µM (active) and 8.57 µM (active)
COC(=O)c1cc2c(cn1)[nH]c1ccccc12,Potency,[6],inactive
same,Potency,[7],3980 nM (active)
same,outcome,[8],inactive
same,Potency,[9],inactive
same,Potency,[1],24.1 µM (active)
CO[C@H]1[C@@H](O)CC(OC2[C@@H](O)CC(OC3[C@@H](O)C[C@H](OC4CC[C@@]5(C)C(CCC6C5CC(O)[C@]5(C)[C@H](C7=CC(=O)OC7)CCC65O)C4)O[C@@H]3C)O[C@@H]2C)O[C@@H]1C (stereo partly specified),Potency,[10],inactive
Ic1cncc(OC[C@@H]2CCN2)c1,Potency,[2],inactive
CC(C)=CCCC1(C)C=Cc2c(O)c3c(c(CC=C(C)C)c2O1)OC12C(=CC4CC1C(C)(C)OC2(C/C=C(/C)C(=O)O)C4O)C3=O (stereo unspecified),outcome,[3],inactive
same,Potency,[4],126 µM (active)
COc1ccc2[nH]cc(CCN(C)C)c2c1,Potency,[5],inactive
same,Potency,[6],inactive
same,outcome,[8],inactive
same,outcome,[11],inactive
same,Potency,[9],inactive
N[C@H](CCCCCP(=O)(O)O)C(=O)O,Potency,[5],inactive
same,Potency,[12],inactive
same,Potency,[7],inactive
same,outcome,[8],inactive
same,outcome,[11],inactive
same,Potency,[9],inactive
CCN(CC)CCO[C@H]1CC[C@@]2(C)C(=CC[C@@H]3[C@H]2CC[C@]2(C)C(=O)CC[C@H]32)C1,Potency,[12],0.0794 µM (active)
same,Potency,[10],inactive
C=C1[C@@H](C)[C@H]2[C@H](Cc3ccccc3)NC(=O)[C@]23OC(=O)/C=C/[C@H](O)CCC[C@@H](C)C/C=C/[C@H]3[C@@H]1O,Potency,[13],inactive
same,Potency,[14],13.3 µM (active)
same,outcome,[15],inactive
same,outcome,[16],inactive
same,Potency,[17],inactive
same,outcome,[18],inactive
same,Potency,[19],inactive
same,outcome,[20],inactive
CP(=O)(O)CCCN,Potency,[6],inactive
COc1cc(CCN)ccc1O,outcome,[8],inactive
same,outcome,[11],inactive
same,Potency,[9],inactive
N[C@@H](Cn1cc(I)c(=O)[nH]c1=O)C(=O)O,outcome,[8],inactive
same,outcome,[11],inactive
COc1ccc(CCN)cc1O,outcome,[8],inactive
same,outcome,[11],inactive
CN1CCN(c2ccc3ccccc3n2)CC1,Potency,[6],inactive
same,outcome,[11],inactive
same,Potency,[9],inactive
C[C@@H](C(=O)OC1C[C@H]2CC[C@@H](C1)N2C)c1ccc(Br)cc1 (stereo partly specified),Potency,[12],3.98 µM (active)
COc1ccc2c3c([nH]c2c1)C(C)=NCC3,Potency,[12],3.98 µM (active)
same,outcome,[3],inactive
same,Potency,[13],inactive
same,Potency,[14],inactive
same,outcome,[15],inactive
same,outcome,[16],inactive
same,Potency,[17],inactive
same,outcome,[18],inactive
same,Potency,[19],inactive
same,outcome,[20],inactive
COc1ccc2c(c1)[nH]c1c(C)nccc12,outcome,[3],inactive
same,Potency,[13],inactive
same,Potency,[14],inactive
same,outcome,[15],inactive
same,outcome,[16],inactive
same,Potency,[17],inactive
same,outcome,[18],inactive
same,Potency,[19],inactive
same,outcome,[20],inactive
C[N+]1(C)CCc2cc3c(cc2C1C1OC(=O)c2c1ccc1c2OCO1)OCO3 (stereo unspecified),Potency,[9],inactive
CC[C@H](Oc1ccc(Cl)cc1)C(=O)OC1C[C@H]2CC[C@@H](C1)N2C (stereo partly specified),Potency,[12],0.0063 µM (active)
same,Potency,[7],15.8 nM (active)
CC(C)[C@@]1(NC(=O)[C@@H]2C[C@H]3c4cccc5[nH]cc(c45)C[C@@H]3N(C)C2)O[C@@]2(O)[C@H]3CCCN3C(=O)[C@H](Cc3ccccc3)N2C1=O,Potency,[5],2.51 µM (active) and 6.31 µM (active)
same,Potency,[7],3.98 µM (active) and 5.01 µM (active)
C=CCN1C[C@H](C)N([C@H](c2ccc(C(=O)N(CC)CC)cc2)c2cccc(O)c2)C[C@H]1C,Potency,[5],3.98 µM (active)
CN(C(=O)Cc1ccc(Cl)c(Cl)c1)[C@H](CN1CCCC1)c1ccccc1,Potency,[7],316 nM (active)
C[C@H]1C[C@H](C)C(=O)[C@@H]([C@H](O)CC2CC(=O)NC(=O)C2)C1,Potency,[10],inactive
